Measurements taken from PubChem BioAssay.
Values joined by “and” are separate entries in the source; they are usually repeats but may differ in a detail not shown here. Equal entries are not always repeated. Inconclusive results are not listed. Active and inactive are the calls of the source.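 Rule for the calls, unless noted: active = normalized viability below 100% at a tested concentration; inactive = the rest.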

Columns and labels:
[1] = viability loss in pontine glioma line – cell-based, SU-DIPG-XIII, MIPE4.0, CellTiter-Glo, qHTS, dose response (AID 1347061; cut-off not given, nearly all actives have AC50 up to about 37 µM;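 note: cells exposed to compound for 48 hours before readout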); settings: CellTiter-Glo ATP luminescence
[2] = viability loss in pontine glioma line – cell-based, SU-DIPG-IV, MIPE4.0, CellTiter-Glo, qHTS, dose response (AID 1347063; cut-off not given, nearly all actives have AC50 up to about 30 µM;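 note: compound exposure lasted 48 hours before the viability readout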); settings: CellTiter-Glo ATP luminescence
[3] = growth inhibition of DIPG cells – cell-based, MIPE4.0 library, CellTiter-Glo luminescence, qHTS (AID 1347066; cut-off not given, nearly all actives have AC50 up to about 30 µM;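 note: cells exposed to compound for 48 hours before readout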); settings: SU-DIPG-VI viability, CellTiter-Glo ATP luminescence
[4] = viability loss in pontine glioma line – cell-based, SU-DIPG-XIII, MIPE5.0, CellTiter-Glo, qHTS, dose response (AID 1347064; cut-off not given, nearly all actives have AC50 up to about 23 µM;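 for AC50: cells exposed to compound for 48 hours before the viability read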); settings: CellTiter-Glo ATP luminescence
[5] = viability loss in pontine glioma line – cell-based, SU-DIPG-XXV, MIPE5.0, CellTiter-Glo, qHTS, dose response (AID 1347065; cut-off not given, nearly all actives have AC50 up to about 26 µM;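 note: cells exposed to compound for 48 hours before ATP readout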); settings: CellTiter-Glo ATP luminescence
[6] = growth inhibition of DIPG cells – cell-based, MIPE5.0 library, qHTS (AID 1347068; cut-off not given, nearly all actives have IC50 up to about 30 µM;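 for IC50: cells exposed to compound for 48 hours before viability readout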); settings: SU-DIPG-XXV viability
[7] = compounds altering HSF1 focus formation in cells – imaging, Selleck Cancer Library (AID 1347162; in the data active = plate-normalised HSF1 focus index below about 0.46); settings: human cells, HSF1 nuclear foci imaging, at 10 µM; SSMD: measured here: HSF1 foci SSMD mean; cell count: measured here: cell number; plate-normalised HSF1 focus index: stronger effect = lower value
[8] = drug combination growth inhibition, ovarian cancer – cell-based, oncology-focused library, rucaparib conditional, profiling panel (AID 1508598); settings: patient-derived ovarian cancer cells, CellTiter-Glo viability, 144 h, stronger effect = lower value
[9] = viability loss in pontine glioma line – cell-based, JHH-DIPG-1, MIPE4.0, CellTiter-Glo, qHTS, dose response (AID 1347062; cut-off not given, nearly all actives have AC50 up to about 27 µM); settings: JHH-DIPG-1 viability, CellTiter-Glo ATP luminescence
[10] = viability loss with induced miR-34 in A549 – imaging, A549 dox-inducible miR-34, nuclei and caspase counts, primary screen (AID 1347080;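 active = compounds whose cell count with miR-34 switched on is under 0.7 times the count with it off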); settings: A549 miR-34 inducible, Hoechst nuclei count, 48 h
[11] = MELAS cybrid and Rieske KO viability enhancers – cell-based, MELAS cybrids, Rieske KO mouse fibroblasts, CellTiter-Glo, primary screen (AID 1508586;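 active = mean z-score across replicates of 1.96 or higher in either the MELAS or the Rieske mutant cell line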;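 note: z relative to plate mean and SD of compound and empty wells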); settings: low glucose
[12] = JHH-DIPG-1 glioma cell viability, MIPE5.0 library, CellTiter-Glo luminescence, qHTS (AID 1347067; cut-off not given, nearly all actives have AC50 up to about 26 µM;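 note: cells exposed to compound for 48 hours before readout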); settings: JHH-DIPG-1 glioma viability, CellTiter-Glo ATP luminescence
[13] = at 0.000305 µM, OCI-C5x cells, with rucaparib 10 µM, 100% = cells with rucaparib alone
[14] = at 0.000305 µM, OCI-C5x cells, without rucaparib
[15] = at 0.000305 µM, OCI-P5x cells, with rucaparib 20 µM, 100% = cells with rucaparib alone
[16] = at 0.000305 µM, OCI-P5x cells, without rucaparib
[17] = at 0.00122 µM, OCI-C5x cells, with rucaparib 10 µM, 100% = cells with rucaparib alone
[18] = at 0.00122 µM, OCI-C5x cells, without rucaparib
[19] = at 0.00122 µM, OCI-P5x cells, with rucaparib 20 µM, 100% = cells with rucaparib alone
[20] = at 0.00122 µM, OCI-P5x cells, without rucaparib
[21] = at 0.00488 µM, OCI-C5x cells, with rucaparib 10 µM, 100% = cells with rucaparib alone
[22] = at 0.00488 µM, OCI-C5x cells, without rucaparib
[23] = at 0.00488 µM, OCI-P5x cells, with rucaparib 20 µM, 100% = cells with rucaparib alone
[24] = at 0.00488 µM, OCI-P5x cells, without rucaparib
[25] = at 0.0195 µM, OCI-C5x cells, with rucaparib 10 µM, 100% = cells with rucaparib alone
[26] = at 0.0195 µM, OCI-C5x cells, without rucaparib
[27] = at 0.0195 µM, OCI-P5x cells, with rucaparib 20 µM, 100% = cells with rucaparib alone
[28] = at 0.0195 µM, OCI-P5x cells, without rucaparib
[29] = at 0.0781 µM, OCI-C5x cells, with rucaparib 10 µM, 100% = cells with rucaparib alone
[30] = at 0.0781 µM, OCI-C5x cells, without rucaparib
[31] = at 0.0781 µM, OCI-P5x cells, with rucaparib 20 µM, 100% = cells with rucaparib alone
[32] = at 0.0781 µM, OCI-P5x cells, without rucaparib
[33] = at 0.313 µM, OCI-C5x cells, with rucaparib 10 µM, 100% = cells with rucaparib alone
[34] = at 0.313 µM, OCI-C5x cells, without rucaparib
[35] = at 0.313 µM, OCI-P5x cells, with rucaparib 20 µM, 100% = cells with rucaparib alone
[36] = at 0.313 µM, OCI-P5x cells, without rucaparib
[37] = at 1.25 µM, OCI-C5x cells, with rucaparib 10 µM, 100% = cells with rucaparib alone
[38] = at 1.25 µM, OCI-C5x cells, without rucaparib
[39] = at 1.25 µM, OCI-P5x cells, with rucaparib 20 µM, 100% = cells with rucaparib alone
[40] = at 1.25 µM, OCI-P5x cells, without rucaparib
[41] = at 5 µM, OCI-C5x cells, with rucaparib 10 µM, 100% = cells with rucaparib alone
[42] = at 5 µM, OCI-C5x cells, without rucaparib
[43] = at 5 µM, OCI-P5x cells, with rucaparib 20 µM, 100% = cells with rucaparib alone
[44] = at 5 µM, OCI-P5x cells, without rucaparib
[45] = stronger effect = lower value, cell number ratio, induced over uninduced
[46] = measured here: relative caspase fold change +Dox/-Dox
[47] = measured here: total cells with miR-34 induction, stronger effect = lower value
[48] = measured here: total cells without miR-34 induction
[49] = MELAS cybrid survival, CellTiter-Glo 48 h, stronger effect = higher value
[50] = Rieske KO mouse fibroblast survival, CellTiter-Glo 72 h

Cc1ccc2c(c1)c1c(n2CCc2ccc(C)nc2)CCN(C)C1
inactive: outcome [1] | outcome [2] | outcome [3]

CCn1c(-c2nonc2N)nc2c(C#CC(C)(C)O)ncc(OC[C@H]3CCCNC3)c21
6930: cell count [7]
inactive: plate-normalised HSF1 focus index [7] 1.06 | viability [8, 13] 119% | viability [8, 14] 119% | viability [8, 17] 129% | viability [8, 18] 125% | viability [8, 19] 100% | viability [8, 21] 133% | viability [8, 22] 119% | viability [8, 23] 109% | viability [8, 25] 118% | viability [8, 26] 125% | viability [8, 27] 107% | viability [8, 28] 109% | viability [8, 29] 124% | viability [8, 30] 119% | viability [8, 32] 101% | viability [8, 33] 113% | viability [8, 34] 131% | viability [8, 36] 109% | viability [8, 37] 114% | viability [8, 38] 136% | viability [8, 42] 128%
1.18: SSMD [7]
active: AC50 [1] 16.6 µM | AC50 [2] 7.43 µM | AC50 [4] 2.63 µM | AC50 [5] 2.35 µM | IC50 [6] 16.6 µM | viability [8, 15] 98.8% | viability [8, 16] 93.1% | viability [8, 20] 99.7% | viability [8, 24] 99.7% | viability [8, 31] 89.1% | viability [8, 35] 85.8% | viability [8, 39] 72.5% | viability [8, 40] 90.8% | viability [8, 41] 94.5% | viability [8, 43] 67.2% | viability [8, 44] 68.3%

CC(=O)O[C@@]12CO[C@@H]1C[C@H](O)[C@@]1(C)C(=O)[C@H](O)C3=C(C)[C@@H](OC(=O)C(O)[C@@H](NC(=O)OC(C)(C)C)c4ccccc4)C[C@@](O)([C@@H](OC(=O)c4ccccc4)[C@H]21)C3(C)C (stereo not given in full)
inactive: outcome [1] | outcome [2] | outcome [3]

Cc1coc2c1C(=O)C(=O)c1c-2ccc2c(C)cccc12
1.93: fold change [10, 46]
-1: z-score [11, 50]
7470: cell count [10, 47]
inactive: outcome [1] | outcome [9] | fold change [10, 45] 0.847 | z-score [11, 49] -0.324
8830: cell count [10, 48]

CN1CCN(c2cc(C(=O)Nc3ccc4c(c3)-c3c(c(C(N)=O)nn3-c3ccc(F)cc3)CC4)c(Cl)cn2)CC1
active: AC50 [1] 9.35 µM | AC50 [2] 18.7 µM | AC50 [4] 14.8 µM | AC50 [5] 10.5 µM | AC50 [3] 23.5 µM | AC50 [12] 13.2 µM

CC(=O)C1=C(O)C=C2Oc3c(C(C)=O)c(O)c(C)c(O)c3C2(C)C1=O (stereo not given)
inactive: outcome [1] | outcome [3]

CC(O)(C#Cc1ccc2c(c1)N(c1nc(N)ncc1Cl)CC2)c1nccs1 (stereo not given)
active: AC50 [1] 16.6 µM | AC50 [2] 16.6 µM | AC50 [5] 13.2 µM | AC50 [12] 18.6 µM
inactive: outcome [3]

O=c1cc(-c2ccc(O)c(O)c2)oc2cc(O)cc(O)c12
7040 and 6030 and 8740: cell count [10, 47]
-0.97 and -0.213: z-score [11, 50]
1.18 and 0.969 and 1.11: fold change [10, 46]
8620 and 6020 and 9220: cell count [10, 48]
inactive: outcome [1] | outcome [2] | outcome [3] | fold change [10, 45] 0.817 and 1 and 0.947 | z-score [11, 49] -0.397 and 1.32

CN(C[C@@H]1COCCO1)S(=O)(=O)Nc1ccc2ccc3ncc(-c4cnn(C)c4)cc3c(=O)c2c1
inactive: outcome [3]
active: AC50 [1] 2.64 µM | AC50 [4] 2.63 µM | AC50 [5] 2.09 µM | IC50 [6] 3.32 µM

C[C@@H](NCc1cc2ccccc2[nH]1)c1cccc2ccccc12
active: AC50 [5] 26.3 µM | AC50 [12] 14.8 µM
inactive: outcome [1] | outcome [2] | outcome [3]

N#Cc1ccc(NC(=O)Nc2ccccc2Br)c2n[nH]nc12
-0.0129: SSMD [7]
inactive: outcome [1] | outcome [5] | plate-normalised HSF1 focus index [7] 1
7440: cell count [7]

CN(C)c1cc(NC(=O)CNC(C)(C)C)c(O)c2c1C[C@H]1C[C@H]3[C@H](N(C)C)C(=O)C(C(N)=O)=C(O)[C@@]3(O)C(=O)C1=C2O
0.0397: z-score [11, 50]
inactive: outcome [1] | outcome [9] | outcome [3] | z-score [11, 49] 0.577

CC[C@]1(O)C[C@@H]2CN(CCc3c([nH]c4ccccc34)[C@@](C(=O)OC)(c3cc4c(cc3OC)N(C=O)[C@@H]3C45CCN4CC=C[C@](CC)([C@H]45)[C@@H](OC(C)=O)[C@]3(O)C(=O)OC)C2)C1 (stereo not given in full)
inactive: outcome [1] | outcome [2] | plate-normalised HSF1 focus index [7] 1.12
2.03: SSMD [7]
6870: cell count [7]

O=C(C1CC1)N1CC[C@@H](Cn2c(-c3ccc(-c4ccc5occc5c4)cc3)nc3cnccc32)C1
inactive: outcome [1] | outcome [3] | outcome [6]
active: AC50 [5] 18.6 µM

CC[C@@H]1/C=C(\C)C[C@H](C)C[C@H](OC)[C@H]2O[C@@](O)(C(=O)C(=O)N3CCCC[C@H]3C(=O)O[C@H](/C(C)=C/[C@@H]3CC[C@H](Cl)[C@H](OC)C3)[C@H](C)[C@@H](O)CC1=O)[C@H](C)C[C@@H]2OC
inactive: outcome [1] | outcome [3]

CC(C)OC(=O)C1=CN(C(=O)c2ccc(F)c(F)c2)CC(C)(C)c2c1[nH]c1ccccc21
3.1: SSMD [7]
7590: cell count [10, 48]
0.0698: z-score [11, 50]
7570: cell count [10, 47]
active: AC50 [2] 26.4 µM
0.501: fold change [10, 46]
inactive: outcome [1] | outcome [4] | outcome [5] | outcome [3] | outcome [12] | outcome [6] | fold change [10, 45] 0.997 | plate-normalised HSF1 focus index [7] 1.17 | z-score [11, 49] -0.00254 | viability [8, 13] 123% | viability [8, 14] 126% | viability [8, 15] 115% | viability [8, 16] 112% | viability [8, 17] 116% | viability [8, 18] 130% | viability [8, 19] 117% | viability [8, 20] 110% | viability [8, 21] 128% | viability [8, 22] 128% | viability [8, 23] 111% | viability [8, 24] 115% | viability [8, 25] 108% | viability [8, 26] 126% | viability [8, 27] 118% | viability [8, 28] 115% | viability [8, 29] 112% | viability [8, 30] 128% | viability [8, 31] 115% | viability [8, 32] 116% | viability [8, 33] 125% | viability [8, 34] 131% | viability [8, 35] 113% | viability [8, 36] 114% | viability [8, 37] 114% | viability [8, 38] 122% | viability [8, 39] 114% | viability [8, 40] 106% | viability [8, 41] 125% | viability [8, 42] 118% | viability [8, 43] 114% | viability [8, 44] 113%
7100: cell count [7]
